Most compounds without a hit are left out; they make up all but 9.5% or so of the library.
RE007 growth inh: less growth of the S. pombe RE007 Vpr strain | Potency, µM (doses to about 92.2 µM), for inactives: at the highest dose activity change, negative = less growth, actives largely listed as inhibitors | S. pombe RE007 Vpr strain, BacTiter-Glo ATP luminescence, 24 h | 360,000 compounds, 0.21% hits; active means well fitted falling curve with a large enough effect; inconclusive means small, poorly fitted or top-dose-only effect; inactive means no such curve, though single readings can be large or run the other way; further: on the % scale 0 is the no-effect control and ±100 the full control effect; nearly all actives have a fitted effect of over 50% in size
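Fission yeast RE007 carrying one integrated HIV-1 vpr copy, seeded at OD 0.01 in PMG+AL medium with 23 nL pinned compound. Grown 24 h at 30 degrees; viability read by BacTiter-Glo luminescence after 5 min.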
NS1 inh: blocks influenza NS1 protein function. Potency, µM (titrated, usually from 46.1 µM), for the others: at the highest dose activity, positive = more growth. 270,000 compounds, 0.4% hits. AID 2326; calls by dose curve; further: actives are rising curves; nearly all actives have a fitted effect of over 50% in size
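Recovery from NS1-induced slow growth read by OD600 in budding yeast switched to galactose assay medium (pH 6.0, -URA) at 1:100 dilution. Compound 23 nl per well; the matching strain lacking NS1 serves as control.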
SARS PLpro yeast: inhibitors of SARS-CoV papain-like protease in yeast; Potency, µM (top dose mostly 32.9 µM), inactives show at the highest dose activity, positive = growth rescue, most hits filed as activators; 330,000 compounds, 0.19% hits; S. cerevisiae expressing SARS-CoV PLpro, growth rescue; AID 485353; calls by dose curve; further: 0% is about no effect; nearly all actives have a fitted effect of over 55% in size
Pf growth 96h: inhibits malaria parasite growth, 96 h. Potency, µM (top dose mostly 28.7 µM), for inactives: at the highest dose activity change, negative = inhibition, most hits filed as inhibitors. AID 504834. P. falciparum luciferase reporter growth, 96 h. 320,000 compounds, 6.9% hits; further: on the % scale 0 is the no-effect control and ±100 the full control effect
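Infected RBCs, 2% Hct / 0.05% parasitemia final; luciferase-reporter P. falciparum; cpd 96 h, 37 C, 5% CO2; luciferase detection reagent; luminescence.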
Pf growth 48h: inhibits P. falciparum growth in the first generation, 48 h; Potency, µM (doses to about 28.7 µM), without a hit: top-dose activity change, negative = inhibition, most hits filed as inhibitors; P. falciparum luciferase growth in erythrocytes, 48 h; 310,000 compounds, 5.9% hits; AID 504832; further: on the % scale 0 is the no-effect control and ±100 the full control effect
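Here the parasites carry a stable luciferase gene and grow inside erythrocytes in Albumax-based RPMI medium with compound for one erythrocytic cycle. Activity is scored as loss of luminescent signal.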
An asterisk follows results filed as active; i = inactive; ? = inconclusive; · = not tested or not shown; [ ] = dose if it differs, or a comment. Unless noted, the call rests on the fitted dose curve; in most records, active means well fitted inhibition curve with a large enough effect; inconclusive means small, poorly fitted or top-dose-only effect, or another doubt; inactive means no such curve, though single readings can be large or run the other way. Potency means the concentration at half of the fitted maximal effect.

SMILES	RE007 growth inh	NS1 inh	SARS PLpro yeast	Pf growth 96h	Pf growth 48h
O=c1[nH]c2cc3c(cc2cc1CN(CC1CCCO1)S(=O)(=O)c1ccccc1)OCCO3 (stereo unspecified)	-3%	-2%	9%	?	?
O=C(CSC(=S)N1CCOCC1)Nc1nc(=O)c2ccccc2s1	·	8%	1%	42%	21%
CC(C)C(=O)NNC(=O)CN1CCN(c2nc(-c3ccccc3)cs2)CC1	2%	2%	1%	9%	4%
Cc1ccccc1Oc1cc(NC(=O)Cn2cnc([N+](=O)[O-])c2)cc([N+](=O)[O-])c1	-19%	·	1%	?	10µM*
CC(C)(C)c1cnnn1-c1ccc(/C=N/Nc2ccc([N+](=O)[O-])cc2)cc1	5%	-4%	?	-61%	12µM*
CCOc1cc(/C=N/NC(=O)c2cccnc2)ccc1OCC(=O)N1CCOCC1	9%	4%	?	i	6%
O=C(CN1CCCC1)N1CCCc2ccccc21	-27%	5%	1%	19µM*	-9%
CCOC(=O)c1ccccc1NC(=S)N1CC(C)CC(C)C1 (stereo unspecified)	-18%	-17%	-58%	?	2.9µM*
Cc1nc(NC(=O)c2ccccc2)sc1-c1csc(Nc2ccc(C(=O)O)cc2)n1	3%	2%	-4%	2.9µM*	57%
O=C(c1ccco1)N1CCN(C2CN(Cc3cn(Cc4ccccc4C(F)(F)F)nn3)S(=O)(=O)C2)CC1 (stereo unspecified)	4%	·	·	·	·
COc1ccc(C)cc1NC(=O)C(NC(=O)c1cc(OC)c(OC)c(OC)c1)C(C)C (stereo unspecified)	-6%	·	0%	13µM*	-35%
C1C[C@@H]2CN(CCCN3CCOCC3)[C@@H](C1)O2	·	-3%	·	·	·
CCO[C@@H]1OC(C(=O)N2CCN(Cc3ccc4c(c3)OCO4)CC2)=C[C@H](c2ccc(C(F)(F)F)cc2)[C@H]1CCCO	4%	-11%	0%	2.3µM*	1.5µM*
COc1ccc([C@H]2CC(=O)C=C(/C=C/c3ccccc3)C2)cc1OC	-20%	·	-4%	?	?
O=C(NCC(c1ccccc1)N1CCCC1)C1CCN(C(=O)Nc2ccccc2)CC1 (stereo unspecified)	1%	·	3%	?	?
CCn1c(SC(C)C(=O)NC2CCCc3ccccc32)nnc1-c1cccs1 (stereo unspecified)	17%	0%	5%	17µM*	·
O=C(O)COc1nn(Cc2ccccc2)c2ccccc12	·	·	·	?	1%
CCOC(=O)C1CCN(c2ncnc3c2oc2ccccc23)CC1	16%	-59%	-3%	12µM*	14%
N#CCc1c(C#N)c(N)nc(N2CCN(c3ccc(F)cc3)CC2)c1C#N	5%	11%	-1%	·	9.3µM*
CCOC(=O)C1(Cc2cccc(OC)c2)CCCN(C(=O)CSC)C1 (stereo unspecified)	2%	·	·	·	·
CSc1c(CC(=O)Nc2ccccc2)n(C)c2ccccc12	6%	-8%	-2%	?	10µM*
CCN1Cc2c(/C=C/c3ccccc3)nc3ccc(OC)cc3c2N(c2cccc(Cl)c2)C1	·	7%	-3%	3.3µM*	2.1µM*
COC(=O)C1=C(C)N(Cc2ccccc2)C(=NCCc2c[nH]c3ccccc23)N[C@H]1c1cccc(C(F)(F)F)c1	-7%	4%	1%	13µM*	?
CC(C)C(=O)CP(=O)(O)O	·	-6%	·	·	·
CCOC(=O)C(/C(N)=N/C(=O)Nc1ccccc1)=C(\C)O	-2%	-15%	-3%	9.3µM*	-5%
SMILES	RE007 growth inh	NS1 inh	SARS PLpro yeast	Pf growth 96h	Pf growth 48h
COc1ccccc1N(CC(=O)Nc1ccc(Cc2ccncc2)cc1)S(=O)(=O)c1ccccc1	-10%	-20%	1%	?	8.3µM*
CCn1c(SCc2ccc(C(=O)Nc3nccs3)cc2)nnc1-c1ccc(N)cc1	-5%	19%	0%	·	10µM*
COc1cc(F)cc(-c2ccc3c(c2)c(-c2cccs2)c(-c2cc(OC)cc(OC)c2)n3C)c1	-6%	·	1%	?	9.3µM*
COc1ccc(S(=O)(=O)N2CCC(C(=O)NCCc3ccccc3)CC2)cc1	-10%	0%	5%	-22%	-11%
COc1ccc(OC)c(-c2cc(C(=O)N/N=C(\C)c3cccnc3)c3ccccc3n2)c1	-8%	-3%	-3%	-103%	1.5µM*
CC(C)(C)c1ccc(C(=O)N2CCC2(C)C(=O)Nc2cccc(C#N)c2)cc1 (stereo unspecified)	-9%[18.4 µM]	·	·	·	·
Cc1ccc(-c2nnc(CN3CCCCC3C)o2)cc1 (stereo unspecified)	-2%	0%	-2%	2%	17%
COc1ccc(N(C(=O)c2ccco2)C(C(=O)NC2CCCCC2)c2cccs2)cc1OC (stereo unspecified)	16%	-1%	-3%	85%	?
Cc1occc1C(=O)N1CCN(S(=O)(=O)c2ccc(F)cc2)CC1	8%	·	-1%	6%	-24%
COC(=O)c1sccc1NC(=S)N1C(C)CCCC1C (stereo unspecified)	26%	·	0%	40%	?
CCN(CC)S(=O)(=O)c1ccc(N2CCCCC2)c(NC(=O)C2=COCCO2)c1	8%	·	1%	1.5µM*	1.9µM*
O=S(=O)(c1cccc(C(F)(F)F)c1)N1CCC(c2cc(-c3cccc4ccccc34)n[nH]2)CC1	11%	20%	-3%	10µM*	?
COCC(=O)N1CCC(n2nccc2NC(=O)CCOc2ccccc2)CC1	-7%	-6%	3%	12µM*	-2%
CC(CCc1ccccc1)NC(=O)CSc1nnnn1C (stereo unspecified)	-5%	-1%	4%	4.7µM*	4%
O=C(CN1C(=O)C2CCCN2c2ncc(Cl)cc21)NCc1ccc2c(c1)OCO2 (stereo unspecified)	8%	?	8%	23%	9.3µM*
CN(C)c1ccc2nc3ccc(=O)cc-3sc2c1	45µM*	·	·	·	·
Cc1cccc(Nc2nnc(SCc3cn4ccsc4n3)s2)c1	4%	-6%	3%	5.9µM*	9.3µM*
COc1ccc(-c2c(C)nn3c(-c4ccccc4)cc(C)nc23)cc1	4%	-1%	-1%	?	-17%
COc1cc(C(=O)OCC(=O)Nc2ccc(C)cc2)cc(OC)c1OC	0%	0%	-1%	0%	·
Cc1ccsc1C(=O)OCC(=O)N1CCc2ccccc2C1	9%	·	-12%	480%	409%

Bioassay records deposited in PubChem BioAssay by National Center for Advancing Translational Sciences (NCATS).
